The text below walks through data of PubChem BioAssay (Tox21).

A short description of experiment [1]: qHTS assay to identify small molecule antagonists of the glucocorticoid receptor (GR) signaling pathway - cell viability counter screen (AID 720693). Further: nearly all actives have a fitted effect of over 55% in size. Further: potency means the concentration at half of the fitted maximal effect. As to conditions: GR-bla HeLa viability, CellTiter-Glo luminescence, 18 h, with 5 nM dexamethasone present; series mostly up to 58.5 µM.
A short description of experiment [2]: qHTS assay for identifying genotoxic compounds that show differential cytotoxicity against isogenic chicken DT40 cell lines with known DNA damage response pathways - wild type cell line (AID 743012). Further: nearly all actives have a fitted effect of over 60% in size. Further: potency means the concentration at half of the fitted maximal effect. As to conditions: DT40 wild type chicken cells viability, CellTiter-Glo, 40 h; series mostly up to 68.4 µM. A digest of the protocol: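 Cytotoxicity in repair-proficient parental chicken DT40 cells serves as the comparator for Rad54/Ku70- and Rev3-deficient lines. Cells were exposed to compounds for 40 h at 37 C/5% CO2, and ATP-based luminescence (CellTiter-Glo) measured viability.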

Experiment [3] can be described thus: qHTS assay for identifying genotoxic compounds that show differential cytotoxicity against isogenic chicken DT40 cell lines with known DNA damage response pathways - Rev3 mutant cell line (AID 743014). Further: nearly all actives have a fitted effect of over 55% in size. Further: potency means the concentration at half of the fitted maximal effect. As to conditions: chicken DT40 Rev3-/- viability, CellTiter-Glo, 40 h; series mostly up to 68.4 µM.
The nature of experiment [4]: qHTS assay for identifying genotoxic compounds that show differential cytotoxicity against isogenic chicken DT40 cell lines with known DNA damage response pathways - Rad54/Ku70 mutant cell line (AID 743015). Further: nearly all actives have a fitted effect of over 60% in size. Further: potency means the concentration at half of the fitted maximal effect. The settings on record: DT40 Rad54/Ku70 mutant viability, CellTiter-Glo, 40 h; series mostly up to 66.8 µM.
Experiment [5] can be described thus: qHTS assay to identify small molecule antagonists of the androgen receptor (AR) signaling pathway - cell viability counter screen (AID 743033; further: nearly all actives have a fitted effect of over 45% in size; further: potency means the concentration at half of the fitted maximal effect). The settings on record: AR-bla HEK293 viability, CellTiter-Glo luminescence, 16 h; series mostly up to 58.5 µM.
Experiment [6] in a line: qHTS assay to identify small molecule antagonists of the androgen receptor (AR) signaling pathway using the MDA cell line - cell viability counter screen (AID 743041; further: nearly all actives have a fitted effect of over 45% in size). The settings on record: MDA-kb2 viability, CellTiter-Fluor, 16 h, cells co-treated with R1881 androgen agonist; series mostly up to 70.3 µM. A digest of the protocol:
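qHTS viability read-out; MDA-kb2 AR-luc; R1881-stimulated; 16 h exposure at 37C, 0% CO2; CellTiter-Fluor, 30 min; fluorescence intensity.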

Structures are written as SMILES. Inconclusive results are not listed. The source made the active and inactive calls. The call rests on the fitted dose curve; in most records, active means well fitted curve in the direction sought with a large enough effect in the repeat runs; inconclusive means weak or mixed curves; inactive means no such curve, though single readings can be large; an effect the other way counts as inactive or inconclusive.

On to `O=C(O)c1ccc(OCCn2ccnc2)cc1`, for which the Potency result in experiment [1], in experiment [2], in experiment [3], in experiment [4], in experiment [5] and in experiment [6] was “inactive” throughout.
In the case of `Nc1ncnc(Nc2ccc(Cl)cc2)n1`, the Potency result in experiment [1], in experiment [2], in experiment [3], in experiment [4], in experiment [5] and in experiment [6] was “inactive” each time.
For `CC(C(=O)O)c1ccc(N2Cc3ccccc3C2=O)cc1` (stereo unspecified), the Potency entry in experiment [1], in experiment [2], in experiment [3], in experiment [4], in experiment [5] and in experiment [6] was “inactive” in each case.
As to `O=C(Nc1ccc(Br)cc1)c1cc(Br)c(Br)s1`, the Potency was 21.3 µM (active) in experiment [1]; 26.6 µM (active) in experiment [2]; 33.5 µM (active) in experiment [3]; 26.6 µM (active) in experiment [4]; 21.3 µM (active) in experiment [5]. In experiment [6], the Potency result is “inactive”.
`Nc1nc(=O)n([C@@H]2CS[C@H](CO)O2)cc1F`: the Potency result in experiment [1], in experiment [2], in experiment [3], in experiment [4], in experiment [5] and in experiment [6] was “inactive” in each case.
Turning to `N[C@H](CC(=O)O)C(=O)O`, the Potency entry in experiment [1], in experiment [2], in experiment [3], in experiment [4], in experiment [5] and in experiment [6] was “inactive” in each case.
For the compound `COc1c(O[C@@H]2O[C@H](CO)[C@@H](O)[C@H](O)[C@H]2O)cc2c(c1OC)-c1ccc(SC)c(=O)cc1[C@@H](NC(C)=O)CC2`, the Potency entry in experiment [1], in experiment [2], in experiment [3], in experiment [4], in experiment [5] and in experiment [6] was “inactive” in each case.
As to `C[C@]12CC[C@@H]3c4ccc(OS(=O)(=O)O)cc4CC[C@H]3[C@@H]1CCC2=O`, the Potency result in experiment [1], in experiment [2], in experiment [3], in experiment [4], in experiment [5] and in experiment [6] was “inactive” throughout.
Turning to `C=CCSSSCC=C`, the Potency result in experiment [1], in experiment [2], in experiment [3], in experiment [4], in experiment [5] and in experiment [6] was “inactive” throughout.
In the case of `CCCCCCCCCCCCCCCCCCCCCCO`, the Potency result in experiment [1], in experiment [2], in experiment [3], in experiment [4], in experiment [5] and in experiment [6] was “inactive” in each case.
`C[C@H](O)[C@H](O)[C@H]1CNc2nc(N)[nH]c(=O)c2N1`: the Potency entry in experiment [1], in experiment [2], in experiment [3], in experiment [4], in experiment [5] and in experiment [6] was “inactive” each time.
Turning to `O=C(O)C1CCCN1` (stereo unspecified), the Potency result in experiment [1], in experiment [2], in experiment [3], in experiment [4], in experiment [5] and in experiment [6] was “inactive” in each case.
Consider `FC(F)(F)C(F)(F)C(F)(F)C(F)(F)C(F)(F)C(F)(F)F`, for which the Potency result in experiment [1], in experiment [2], in experiment [3], in experiment [4], in experiment [5] and in experiment [6] was “inactive” in each case.
As to `CO/N=C(\C(=O)N[C@@H]1C(=O)N2C(C(=O)OCOC(=O)C(C)(C)C)=C(/C=C\c3scnc3C)CS[C@H]12)c1csc(N)n1`, the Potency result in experiment [1], in experiment [2], in experiment [3], in experiment [4], in experiment [5] and in experiment [6] was “inactive” in each case.
Turning to `CN[C@@H]1[C@@H](O)[C@@H](O[C@@H]2[C@@H](O)[C@H](O[C@H]3O[C@H](CN)[C@@H](O)[C@H](O)[C@H]3O)[C@@H](N)C[C@H]2NC(=O)C(O)CN)OC[C@]1(C)O` (stereo partly specified), the Potency result in experiment [1], in experiment [2], in experiment [3], in experiment [4], in experiment [5] and in experiment [6] was “inactive” in each case.
Turning to `CCSc1ccc2c(c1)N(CCCN1CCN(C)CC1)c1ccccc1S2`, the Potency entry in experiment [1], in experiment [5] and in experiment [6] was “inactive” throughout. Besides, the figures for the Potency in experiment [2], in experiment [3] and in experiment [4] were 11.4 µM (active), 14.3 µM (active) and 11.4 µM (active), respectively.
With `CN1[C@@H]2CCC[C@H]1CC(NC(=O)c1nn(C)c3ccccc13)C2` (stereo partly specified), the Potency result in experiment [1], in experiment [2], in experiment [3], in experiment [4], in experiment [5] and in experiment [6] was “inactive” in each case.
Turning to `CC(O)[C@@H]1NC(=O)[C@H](CCCCN)NC(=O)[C@@H](Cc2c[nH]c3ccccc23)NC(=O)[C@H](Cc2ccccc2)NC(=O)[C@@H](NC(=O)[C@H](N)Cc2ccccc2)CSSC[C@@H](C(=O)N[C@H](CO)[C@@H](C)O)NC1=O` (stereo partly specified), the Potency result in experiment [1], in experiment [2], in experiment [3], in experiment [4], in experiment [5] and in experiment [6] was “inactive” throughout.
In the case of `CCCCc1cc2c(=O)c(C(=O)OC)c[nH]c2cc1OCc1ccccc1`, the Potency result in experiment [1], in experiment [2], in experiment [3], in experiment [4], in experiment [5] and in experiment [6] was “inactive” in each case.
Turning to `CCN(CC)CCOc1ccc2nc(N(C)C)sc2c1`, the Potency entry in experiment [1], in experiment [5] and in experiment [6] was “inactive” in each case. Moreover, the Potency in experiment [2] is 1.19 µM (active); in experiment [3] it was 1.68 µM (active); in experiment [4] it was 2.11 µM (active).
As to `NC(N)=NCC1COc2ccccc2O1` (stereo unspecified), the Potency result in experiment [1], in experiment [2], in experiment [3], in experiment [4], in experiment [5] and in experiment [6] was “inactive” throughout.
Regarding `O=C1O[C@H]2[C@H](O)[C@@H]1OC(O)[C@H]2O` (stereo partly specified), the Potency entry in experiment [1], in experiment [2], in experiment [3], in experiment [4], in experiment [5] and in experiment [6] was “inactive” throughout.
On to `c1cnc2cc3c(cc2n1)[C@@H]1CNC[C@H]3C1`, for which the Potency result in experiment [1], in experiment [2], in experiment [3], in experiment [4], in experiment [5] and in experiment [6] was “inactive” in each case.
As for `Cn1nnnc1SCC1=C(C(=O)O)N2C(=O)[C@@H](NC(=O)[C@H](O)c3ccccc3)[C@H]2SC1`, the Potency result in experiment [1], in experiment [2], in experiment [3], in experiment [4], in experiment [5] and in experiment [6] was “inactive” each time.
`O=C(Cn1c(=O)sc2ccc(Cl)cc21)N1CCN(CCO)CC1`: the Potency entry in experiment [1], in experiment [2], in experiment [3], in experiment [4], in experiment [5] and in experiment [6] was “inactive” throughout.
For `N=C(N)c1ccc(OCCCOc2ccc(C(=N)N)cc2Br)c(Br)c1`, the Potency entry in experiment [1], in experiment [5] and in experiment [6] was “inactive” throughout. Further, the Potency in experiment [2] is 5.96 µM (active); in experiment [3] it was 8.41 µM (active); in experiment [4], 6.68 µM (active).
For the compound `O=P(O)(O)C(O)(Cc1cnc2ccccn12)P(=O)(O)O`, the Potency result in experiment [1], in experiment [2], in experiment [3], in experiment [4], in experiment [5] and in experiment [6] was “inactive” in each case.
Turning to `CCOC(=O)[C@H](CCc1ccccc1)N[C@H]1CCCN2CCC[C@@H](C(=O)O)N2C1=O`, the Potency result in experiment [1], in experiment [2], in experiment [3], in experiment [4], in experiment [5] and in experiment [6] was “inactive” throughout.
`N[C@@H](C(=O)N[C@@H]1C(=O)N2C(C(=O)O)=C(Cl)CC[C@H]12)c1ccccc1`: the Potency entry in experiment [1], in experiment [2], in experiment [3], in experiment [4], in experiment [5] and in experiment [6] was “inactive” in each case.
Consider `O=P(O)(O)C(Sc1ccc(Cl)cc1)P(=O)(O)O`, for which the Potency result in experiment [1], in experiment [2], in experiment [3], in experiment [4], in experiment [5] and in experiment [6] was “inactive” throughout.
As for `CC(=O)Nc1c(I)c(C(=O)O)c(I)c(N(C)C(C)=O)c1I`, the Potency entry in experiment [1], in experiment [2], in experiment [3], in experiment [4], in experiment [5] and in experiment [6] was “inactive” throughout.
Regarding `O=P(O)(O)OC[C@H]1O[C@](O)(COP(=O)(O)O)[C@@H](O)[C@@H]1O`, the Potency entry in experiment [1], in experiment [2], in experiment [3], in experiment [4], in experiment [5] and in experiment [6] was “inactive” each time.
Regarding `CC1CCC(NC(=O)N(CCCl)N=O)CC1` (stereo unspecified), the Potency entry in experiment [1], in experiment [2], in experiment [3], in experiment [4], in experiment [5] and in experiment [6] was “inactive” throughout.
In the case of `CCCC(=O)O[C@]1(C(=O)COC(=O)CC)[C@@H](C)C[C@H]2[C@@H]3CCC4=CC(=O)C=C[C@]4(C)[C@@]3(F)[C@@H](O)C[C@@]21C`, the Potency entry in experiment [1], in experiment [5] and in experiment [6] was “inactive” in each case. The Potency in experiment [2] is 29.8 µM (active); in experiment [3] it was 29.8 µM (active); in experiment [4], 26.6 µM (active).
Regarding `CCCC1C(=O)N2C(N(C)C)=Nc3ccc(C)cc3N2C1=O` (stereo unspecified), the Potency entry in experiment [1], in experiment [2], in experiment [3], in experiment [4], in experiment [5] and in experiment [6] was “inactive” each time.
Take `CCCCCCCCCCCC(=O)N(CCO)CCO`: the Potency entry in experiment [1], in experiment [5] and in experiment [6] was “inactive” throughout. Also, the Potency was 29.8 µM (active) in experiment [2], 26.6 µM (active) in experiment [3] and 26.6 µM (active) in experiment [4].
